From PubChem BioAssay
Rows were chosen to be rich in hits. Some 18% of all compounds tested hit in one or more screens of this group.
DT40 TDP1 CPT: DT40-hTDP1 cell growth loss with CPT. chicken DT40 Tdp1-/-;hTDP1 cells + 20 nM CPT, ATP luminescence, 48 h. Potency, µM (highest dose often 46.2 µM), for the others: at the highest dose activity change, negative = growth inhibition, most hits filed as inhibitors. 420,000 tested, 12% active; also: potency is read from the fitted curve at half-maximal effect; nearly all actives have a fitted effect of over 55% in size
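Cell growth measured by CellTiter-Glo luminescence after a minimum 48 h, 37 C compound exposure with 20 nM CPT in Tdp1-knockout DT40 cells stably expressing hTDP1, seeded 400/well; qHTS titration format.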
IL-1B inflam inh: inflammasome signaling inhibition, IL-1 beta readout; THP-1 LPS/ATP IL-1B secretion, AlphaLISA, 16 h; stronger effect = lower value; 360,000 tested, 4.7% active; activity change, % at 57.5 µM; in the data active = activity change below about -50%; inconclusive = mostly about -30% to -49%
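THP-1 cells pretreated 1 hr with compounds (up to 57.5 uM final), then stimulated with LPS (250 ng/mL final) plus ATP (1.25 mM final); secreted IL-1B measured by AlphaLISA after 16 hr, decreased signal indicating inhibition.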
Gal4-VP16 FLuc: inhibits Gal4-VP16 luciferase reporter, ROR gamma counter-screen; 310,000 tested, 3.5% active; AID 2546; Potency, µM (highest dose often 53.6 µM), for inactives: top-dose activity, negative = inhibition, usual class: inhibitors; Drosophila S2 Gal4-VP16 UAS-luciferase, luminescence, 20 h;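 also: Gal4-VP16 expression switched on by copper sulfate through the metallothionein promoter; potency is read from the fitted curve at half-maximal effect; nearly all actives have a fitted effect of over 50% in size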
DT40 TDP1 no CPT: qHTS for Inhibitors of human tyrosyl-DNA phosphodiesterase 1 (TDP1): qHTS in cells in absence of CPT | DT40 Tdp1-/- hTDP1 cells, no CPT, ATP luminescence, 48 h | Potency, µM (titrated, usually from 46.2 µM), inactives show at the highest dose activity change, negative = growth inhibition, most hits filed as inhibitors | 420,000 tested, 15% active; also: potency is read from the fitted curve at half-maximal effect; nearly all actives have a fitted effect of over 55% in size
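Growth of hTDP1-complemented DT40 Tdp1-knockout cells is measured by ATP luminescence after at least 48 hr compound exposure at 37 °C, with DMSO substituting for the 20 nM CPT used in the parallel screen.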
LDHA block: inhibitors of human lactate dehydrogenase A. P00338. AID 1347041. 480,000 tested, 0.15% active. activity change, % (values are at about 110 or 230 µM). purified LDHA, NADH/diaphorase-resazurin fluorescence; stronger effect = lower value; in the data active = activity change below about -30%; inconclusive = mostly about -25% to -30%;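 also: plate controls were DMSO wells for no effect and wells without enzyme for full effect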
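Resorufin fluorescence (ex540/em590), read at 0 and 20 min after diaphorase/resazurin addition, reports the NADH left after a 5 min room-temperature reaction of 2 nM human LDH5 with 0.06 mM NADH and 0.2 mM pyruvate.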
RORg inh: ROR gamma (mouse) transcription inhibition. P51450. Potency, µM (highest dose often 53.6 µM), inactives show at the highest dose activity change, negative = inhibition, usual class: inhibitors. Drosophila S2 Gal4-RORgamma UAS-luciferase reporter, 20 h. 310,000 tested, 5.4% active; also: potency is read from the fitted curve at half-maximal effect; nearly all actives have a fitted effect of over 60% in size
Target sequence (P51450 whole entry, looked up, the tested form may be a part): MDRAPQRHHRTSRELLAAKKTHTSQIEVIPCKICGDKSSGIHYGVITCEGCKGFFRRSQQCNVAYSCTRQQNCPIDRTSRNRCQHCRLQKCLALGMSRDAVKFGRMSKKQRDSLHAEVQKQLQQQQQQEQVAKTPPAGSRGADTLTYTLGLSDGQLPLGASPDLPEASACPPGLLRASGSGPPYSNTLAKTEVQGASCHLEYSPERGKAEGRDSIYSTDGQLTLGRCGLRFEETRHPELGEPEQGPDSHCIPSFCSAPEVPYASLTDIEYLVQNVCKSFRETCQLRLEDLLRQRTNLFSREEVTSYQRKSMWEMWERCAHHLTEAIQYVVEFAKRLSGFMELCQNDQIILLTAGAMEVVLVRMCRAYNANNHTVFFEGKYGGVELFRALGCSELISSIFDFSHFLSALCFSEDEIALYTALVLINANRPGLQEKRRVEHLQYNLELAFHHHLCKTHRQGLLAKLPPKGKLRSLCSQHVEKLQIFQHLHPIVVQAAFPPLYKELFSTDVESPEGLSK
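ROR gamma transcriptional activity was tracked as Gal4-UAS luciferase output in stably transfected Drosophila Schneider cells, with compound added 1 hr before 700 uM copper sulfate induction and a 20 hr ambient-temperature incubation.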
The depositor's hits bear a star; ? = inconclusive; · = no result given. Unless noted, calls follow the shape of the dose curve; as a rule, active = well fitted curve in the direction sought with a large enough effect; inconclusive = small, poorly fitted or top-dose-only effect, or another doubt; inactive = no such curve, though single readings can be large; an effect the other way counts as inactive or inconclusive. Unless noted, % is scaled to controls: 0 for no effect and ±100 for the full control effect.

SMILES | DT40 TDP1 CPT | IL-1B inflam inh | Gal4-VP16 FLuc | DT40 TDP1 no CPT | LDHA block | RORg inh
O=C(CSc1nc(O)cc(=O)n1-c1ccccc1)Nc1nc2ccccc2s1 | 14.0% | 13.3 | -8.2% | 2.0% | -7.5 | -3.5%
CCOc1cc(CNc2ccc(N(C)C)cc2)cc(Br)c1OCC(=O)NC(C)(C)C | 18.4µM* | -11.2 | -12.5% | 20.6µM* | 23.7 | 10µM*
COc1ccccc1Cn1c(=O)c2ccccc2n2c(SCc3csc(C)n3)nnc12 | ? | -54.6* | -0.9% | ? | -3.2 | 19.9%
O=C(NCCC1CCCCN1S(=O)(=O)c1ccccc1)C(=O)Nc1ccccc1F (stereo unspecified) | 18.4µM* | 14.1 | · | 23.1µM* | -1.4 | ·
CCC(C)c1ccc(S(=O)(=O)N2CCN(CC(O)CN3CCOCC3)CC2)cc1 (stereo unspecified) | -21.0% | 0.0 | · | 0.9% | -32.7* | ·
c1ccc(-c2cc(NC3CCCC3)nc3ccccc23)cc1 | · | · | · | · | 11.7 | ·
C(=C\c1ccnc2ccccc12)/c1ccc(N2CCN(c3ccc(/C=C/c4ccnc5ccccc45)cc3)CC2)cc1 | 5.01µM* | · | · | 6.31µM* | -1.5 | ·
CCN(CC)CC(=O)Nc1sccc1C#N | · | · | · | · | 3.8 | ·
CNC(=O)c1nn(CC(=O)NCCc2ccc(F)cc2)c(=O)c2ccccc12 | · | · | · | · | 0.0 | ·
O=C(CCCN1C(=O)C(c2ccccc2)Oc2cccnc21)NCc1ccccc1 (stereo unspecified) | · | · | · | · | 9.0 | ·
Cc1cc(=O)oc2cc(OCC(=O)N3CCc4sccc4C3C)ccc12 (stereo unspecified) | · | · | · | · | 0.1 | ·
COCCNC(=O)c1cc2cc(S(=O)(=O)N(C)C)ccc2n1C | · | · | · | · | 2.1 | ·
Cc1cc(Cl)cc(Cl)c1OCCCCN(C)C | ? | 0.0 | -9.7% | 18.4µM* | -10.3 | -31.5%
CC(=O)OC1CC(C)N(C(=O)c2ccccc2)c2ccc(C)cc21 (stereo unspecified) | ? | -3.4 | 2.6% | ? | -8.8 | 18.2%
CC(NC(=O)c1ccc(CSc2nc3ccncc3n2Cc2ccc(F)cc2)cc1)c1ccccc1 (stereo unspecified) | ? | · | · | ? | 0.3 | ·
COc1ccc2c(c1)C1=NN(/C(C)=C/C(C)=O)C(c3ccc(F)cc3)C1CC2 (stereo unspecified) | ? | -9.6 | ? | ? | 37.9 | -7.1%
Cc1ccc(/C=N/NC(=O)CSc2nnc(-c3ccc(Cl)cc3)n2-c2ccccc2)o1 | ? | 0.8 | 0.3% | ? | -4.2 | 20.7%
COc1ccc(NC(=O)c2oc3ccccc3c2NC(=O)c2cc3ccccc3o2)cc1 | ? | · | · | 4.11µM* | 5.9 | ·
CC(=O)c1ccc(N2CCN(C(=O)c3ccc(Cn4cncn4)cc3)CC2)cc1 | · | · | · | · | -7.4 | ·
CCOC(=O)c1ccc(S(=O)(=O)N2CCN(C(=O)c3cc(=O)c4ccccc4o3)CC2)cc1 | -0.3% | -115.7* | -3.0% | -6.3% | -9.4 | 11.8%
COc1ccc(/C=C/C(=O)c2ccc(Cl)s2)cc1O | ? | -26.5 | 25.7% | 18.4µM* | 0.0 | -18.9%
C=CCNCc1ccc(-c2ccc(C(C)O)cc2)o1 (stereo unspecified) | · | · | · | · | 5.0 | ·
Cc1ccccc1CN1C(=O)C(O)(CC(=O)c2cccnc2)c2ccccc21 (stereo unspecified) | · | · | · | · | 6.5 | ·
CN(C)CCNc1ncnc2sc(-c3ccccc3)cc12 | ? | -72.2* | 1.3% | 18.4µM* | 0.3 | 10.1%
COc1ccc(Nc2nc(CN3CCOCC3)nc3sc4c(c23)CCC(C)C4)cc1OC (stereo unspecified) | · | · | -8.0% | · | · | -4.1%
CC(=O)NC(NC(C)=O)c1ccncc1 | · | · | · | · | 9.9 | ·
FC(F)(F)c1ccc(CSc2ccccn2)cc1 | -3.3% | -60.8* | 0.0% | -26.1% | -1.5 | 4.1%
Cc1cc(CNC(=O)c2cc(COc3ccc(F)c(F)c3)on2)nn1C | 14.6µM* | 7.2 | -12.0% | ? | 2.6 | 14.7%
Cc1cc(NC(=O)COc2ccccc2C)ccc1NC(=O)c1cccs1 | -60.5% | -62.2* | 9.9% | 11.6µM* | -4.4 | 2.1%
O=C(NCCC1CCCCN1S(=O)(=O)c1ccc(F)cc1)C(=O)Nc1ccccc1F (stereo unspecified) | ? | 6.9 | · | 25.9µM* | 2.0 | ·
